Assay outcomes from PubChem.
This is a sample that favours compounds with a hit; in the whole collection about 4.5% have one here.
DAX1 inh-1: NR0B1 (DAX1) inhibition | HEK293 Gal4-DAX1 luciferase reporter, luminescence | inhibition, % at 6.75 µM | 340,000 tested, 0.99% active | AID 504766;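 active = inhibition above the mean over all tested compounds plus 3 SD, cut at about 4.2% in these data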;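 also: 0% = DAX1-transfected cells with DMSO and 100% = empty-vector control cells with DMSO; inhibition shows as a rise in luminescence from relieved DAX1 repression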
Target sequence (P51843 207-470 limits assumed): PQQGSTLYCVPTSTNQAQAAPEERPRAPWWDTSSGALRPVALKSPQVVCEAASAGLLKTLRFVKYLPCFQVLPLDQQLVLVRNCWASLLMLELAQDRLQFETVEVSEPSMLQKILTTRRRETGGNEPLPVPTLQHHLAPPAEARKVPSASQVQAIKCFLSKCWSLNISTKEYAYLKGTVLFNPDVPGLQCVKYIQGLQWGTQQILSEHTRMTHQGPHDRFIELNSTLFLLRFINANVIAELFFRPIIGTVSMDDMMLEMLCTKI
GAA850 FXN act: frataxin GAA850 promoter activation. AID 540364. HEK293 lucGAA850 FXN promoter luciferase reporter, 24 h; percent of 10 µM SAHA response. activation, % at 6 µM. 360,000 tested, 0.56% active;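 active = activation above the average of all compounds screened plus 3 SD, cutoff fixed separately per campaign, cut at about 7.5% in these data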;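 also: 0% = DMSO wells and 100% = 10 µM SAHA wells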
hcDAF12 agonist: H. contortus DAF-12 activation, primary screen | activation, % at 6.8 µM | 370,000 tested, 1.4% active | HEK293 hcDAF-12 lit1-tk-luc reporter, luminescence; 0% DMSO, 100% Δ7-dafachronic acid;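 active = activation above the mean of all tested compounds plus 3 SD, cut at about 5.5% in these data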;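 also: 100% = response to 3 µM Δ7-dafachronic acid high control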
hgDAF12 agonist: hgDAF-12 agonism, primary luciferase screen; HEK293 GAL4-hgDAF12 UAS-luciferase reporter, agonist luminescence; normalized to butyrate control; activation, % at 6.8 µM; 370,000 tested, 1.8% active; AID 687014;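 active = activation above a cutoff set at the mean of all screened compounds plus 3 SD, cut at about 10% in these data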;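 also: 0% = DMSO wells and 100% = sodium butyrate wells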
DAX1 inh-2: inhibitors of DAX1 repression of SF-1 activated StAR promoter; HEK293T StAR-luciferase reporter, SF-1/DAX-1 repression relief; inhibition, % at 6.8 µM; 370,000 tested, 1.1% active; AID 652010;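 active = inhibition above the mean over all tested compounds plus 3 SD, cut at about 3.6% in these data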;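 also: 0% = DAX-1 cells with DMSO and 100% = cells lacking DAX-1 with DMSO; higher inhibition means more luminescence from relief of DAX-1 repression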
ssDAF12 agonist: S. stercoralis DAF-12 activation, primary screen. AID 652126. 370,000 tested, 1% active. activation, % at 6.8 µM. HEK293 ssDAF-12/GRIP1 lit1-tk-luc reporter, luminescence; % of 3 µM dafachronic acid response;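 active = activation above the mean over all tested compounds plus 3 SD, cut at about 0.9% in these data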;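 also: 0% = DMSO-only wells and 100% = 3 µM delta7-dafachronic acid wells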
LXRb hcDAF ctr: counter-screen for hcDAF-12 agonists: agonists of human LXR-beta. shares compounds with hcDAF12 agonist. HEK293 Gal4-LXR tk-luc reporter, luminescence, 24 h; normalized: DMSO 0%, positive control 100%. activation, % at 6.8 µM. 3,400 tested, under 10 active;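 active = mean percent activation of the reporter above a cutoff set as the average over tested compounds plus their standard deviation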
Target sequence (P55055 whole entry, looked up, the tested form may be a part): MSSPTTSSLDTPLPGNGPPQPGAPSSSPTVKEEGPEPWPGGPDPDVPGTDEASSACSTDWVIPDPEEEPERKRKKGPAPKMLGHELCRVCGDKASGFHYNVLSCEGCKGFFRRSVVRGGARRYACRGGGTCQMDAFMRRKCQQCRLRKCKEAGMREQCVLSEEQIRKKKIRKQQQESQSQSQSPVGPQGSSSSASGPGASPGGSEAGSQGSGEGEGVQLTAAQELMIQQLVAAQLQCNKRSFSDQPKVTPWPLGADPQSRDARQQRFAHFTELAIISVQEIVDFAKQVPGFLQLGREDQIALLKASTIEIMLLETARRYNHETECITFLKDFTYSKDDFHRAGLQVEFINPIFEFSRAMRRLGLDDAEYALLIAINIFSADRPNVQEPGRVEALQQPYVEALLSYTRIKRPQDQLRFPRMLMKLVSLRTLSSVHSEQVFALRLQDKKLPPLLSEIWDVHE
hcDAF12 ag: confirmation of H. contortus DAF-12 agonists; shares compounds with hcDAF12 agonist; HEK293 hcDAF-12 lit1-tk-luc reporter, luminescence; % of Δ7-dafachronic acid response; activation, % at 6.8 µM; 3,400 tested, 61% active; AID 743032;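 active = mean activation across triplicate tests above the threshold derived from the earlier primary screen, cut at about 5.5% in these data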;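 also: 0% = DMSO only wells and 100% = 3 µM Δ7-dafachronic acid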
hgDAF12 ag: hgDAF-12 agonism, confirmation assay; shares compounds with hgDAF12 agonist; HEK293 GAL4-hgDAF12 luciferase reporter, agonist mode; percent of butyrate response; activation, % at 6.8 µM; 3,300 tested, 80% active; AID 743050;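 active = mean activation over triplicate wells above the hit cutoff derived from the earlier primary screen, cut at about 11% in these data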;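 also: 0% = DMSO low control and 100% = 2 mM sodium butyrate high control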
LXRb DAF12 ctr: counter-screen for DAF-12 agonists: agonists of human LXR-beta; shares compounds with hgDAF12 agonist; HEK293 Gal4-LXR luciferase reporter, 24 h; activation, % at 6.8 µM; 3,300 tested, under 10 active; AID 743051;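 active = mean activation of the triplicate above a set limit carried over from the primary screen, none filed active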
Active calls of the source: *; nt = no result shown; ! = a repeat was not active.

SMILES	DAX1 inh-1	GAA850 FXN act	hcDAF12 agonist	hgDAF12 agonist	DAX1 inh-2	ssDAF12 agonist	LXRb hcDAF ctr	hcDAF12 ag	hgDAF12 ag	LXRb DAF12 ctr
O=C1CCC[C@H]2C[C@H](NCCc3ccncc3)CC[C@]23CCCN13	nt	nt	-0.7	-2.9	nt	-1.9	nt	nt	nt	nt
O=C(CCc1nnc(CCc2c[nH]c3ccccc23)o1)NC1CCC1	2.5	5.2	7.6*	15.7*	1.5	1.1*	0.5	6.2*	12.5*	0.3
Cc1ccc(CCNC(=O)c2cccc(N3CCCC3=O)c2)cc1	0.2	2.2	nt	nt	nt	nt	nt	nt	nt	nt
C#CCCCN([C@H](C(=O)OC)C(C)C)S(=O)(=O)c1ccc(F)cc1Br	nt	nt	0.8	0.1	0.3	-1.3	nt	nt	nt	nt
Cc1ccc(Nc2nc3ccccc3s2)c(C)c1	0.4	0.8	9.1*	21.4*	3.5	1.2*	1.8	9.6*	21.9*	1.1
O=C(N/N=C/c1cccs1)c1n[nH]c2c1CCC2	1.5	1.9	7.1*	14.0*	0.9	1.8*	1.4	2.8	14.5*	0.8
Cc1ccc(C)c(NC(=S)c2ccc3ccccc3n2)c1	2.0	4.7	21.9*	17.1*	1.6	2.0*	1.3	14.9*	16.6*	0.6
Cc1ccc(C2=NN(S(C)(=O)=O)C(c3cccs3)C2)cc1 (configuration not stated)	2.7	2.2	7.6*	14.4*	1.7	0.3	0.9	4.9	14.1*	0.4
CN(C)CCNC(=O)c1coc(=O)c(Br)c1	1.6	3.2	0.5	0.7	-0.5	-0.2	nt	nt	nt	nt
CCOC(=O)N/N=C/c1cn(CCCOc2ccccc2)c2ccccc12	-2.1	2.7	-0.6	5.8	0.1	-1.1	nt	nt	nt	nt
O=C(NCCc1c[nH]c2ccccc12)c1ccc2c(c1)OCO2	2.3	1.8	11.4*	15.4*	2.1	1.3*	1.2	9.8*	17.9*	0.7
Cc1cccc(C(=O)Nc2ccnc(-c3ccncc3)n2)c1	1.6	0.8	-2.7	-0.5	-2.4	-2.3	nt	nt	nt	nt
Cc1cc(C)c2c(N)c(C(=O)Nc3ccc(F)cc3)sc2n1	2.7	6.0	8.8*	13.6*	3.0	0.4	1.9	16.5*	24.2*	1.3
O=C(C[n+]1ccc(/C=N/O)cc1)N(Cc1ccccc1)Cc1ccccc1	-1.4	3.5	-0.1	-2.6	-0.2	-1.2	nt	nt	nt	nt
Cc1cccc2c1-c1sc(C(=O)N3CCc4ccccc4C3)cc1CO2	0.8	0.2	-1.1	1.4	0.2	-1.2	nt	nt	nt	nt
COC(CNC(=O)c1cn(C)c2ccc(S(=O)(=O)N(C)C3CCCCC3)cc2c1=O)OC	3.6	1.7	1.5	2.5	-0.3	-0.8	nt	nt	nt	nt
COC(=O)[C@@H](Cc1c[nH]c2ccccc12)NC(=O)c1ccc2c(c1)OCO2	3.6	6.1	13.0*	15.8*	1.2	3.2*	1.0	7.9*	17.9*	0.7
Cc1scc(C(=O)N/N=C/c2ccc(Cl)s2)c1C	6.2*	4.4	8.2*	14.2*	3.3	-0.2	1.1	5.5	14.8*	0.6
C/C(=N\NC(=O)c1nn(C)c(C)c1Br)c1ccc(NC(=O)c2ccccc2F)cc1	4.4*	4.3	7.2*	13.9*	4.2*	0.5	0.1	-0.3	1.8	0.0
O=C(/C=C(\Nc1ccc(Cl)c(Cl)c1)c1ccccc1)c1ccccc1	nt	nt	2.0	-0.3	-0.1	-0.8	nt	nt	nt	nt
Cc1ccc(-c2nc3ccc(Cl)cn3c2Cc2cccc(Cl)c2)cc1	nt	nt	6.6*	14.3*	4.1*	-0.2	0.5	2.7	8.2	0.3
CNC(=O)c1ccsc1NC(=O)c1ccc2c(c1)CCCC2	0.2	6.4	6.9*	17.1*	1.3	0.4	0.2	7.0*	8.8	0.5
CC(C)OC(=O)c1ccc2nc3ccccc3nc2c1	3.2	3.6	7.8*	17.3*	1.8	1.2*	1.8	8.1*	16.5*	0.8
O=C(OCCN1CCN(C2CN(Cc3cn(Cc4ccccc4C(F)(F)F)nn3)S(=O)(=O)C2)CC1)c1cc2ccccc2o1 (configuration not stated)	nt	nt	0.0	3.0	-0.8	-1.0	nt	nt	nt	nt
C/C(=N\NC(=O)c1cc2ccccc2cc1O)c1ccc2c(c1)OCO2	0.1	-0.5	-1.4	-0.2	0.0	-0.6	nt	nt	nt	nt
SMILES	DAX1 inh-1	GAA850 FXN act	hcDAF12 agonist	hgDAF12 agonist	DAX1 inh-2	ssDAF12 agonist	LXRb hcDAF ctr	hcDAF12 ag	hgDAF12 ag	LXRb DAF12 ctr
COc1ccc(-c2csc(Nc3cccc(C)n3)n2)cc1C	2.2	5.0	6.7*	14.0*	1.5	-0.2	1.3	6.0*	16.6*	0.6
O=C(NC(=S)Nc1ccc2c(c1)OCO2)c1ccccc1	3.5	5.0	8.7*	14.7*	1.6	0.7	1.7	6.1*	19.8*	1.1
C#CCCN([C@H](C(=O)OC)C(C)C)S(=O)(=O)c1ccccc1Br	nt	nt	-2.9	1.0	-1.1	-1.3	nt	nt	nt	nt
CNc1ccccc1/C(O)=C(\C#N)C(=O)NCc1cccc2ccccc12	nt	nt	-1.9	-0.7	0.0	-1.2	nt	nt	nt	nt
CS(=O)(=O)N1N=C(c2cccs2)CC1c1ccccc1 (configuration not stated)	-1.9	2.9	0.2	1.8	0.0	-1.7	nt	nt	nt	nt
Oc1ccc(-c2csc(Nc3ncccn3)n2)cc1	0.7	3.4	7.0*	18.2*	3.1	0.1	1.6	8.4*	10.1	1.2
COc1ccccc1-c1noc(-c2cccs2)n1	1.6	2.6	8.7*	19.3*	1.5	0.7	0.7	5.1	22.8*	0.9
C=C1C(=O)O[C@H]2C[C@]3(C)C([C@@H](OC(=O)/C(C)=C/C)[C@H]12)[C@](C)(O)CC[C@H]3O (some centres not stated)	0.5	1.3	-1.5	-1.3	0.3	-0.9	nt	nt	nt	nt
O=C(OCc1cn(Cc2ccc(Cl)cc2)nn1)N1CCOCC1	nt	nt	0.2	-0.4	0.2	-0.7	nt	nt	nt	nt
CC(C)(C)c1ccc(-c2nnc(SCC(=O)Nc3cccc4ccccc34)n2Cc2ccco2)cc1	nt	nt	-3.4	-0.4	-0.5	-1.6	nt	nt	nt	nt
COc1ccc(-c2csc(Nc3cccc(C)n3)n2)cc1	8.7*	6.5	6.8*	14.0*	2.8	1.0*	1.0	4.5	18.6*	0.9
